Assay results taken from PubChem BioAssay AID1903 (Southern Research Specialized Biocontainment Screening …, 2009).
About 1,200 (0.39%) of roughly 310,000 compounds were called active. No rule for the calls is given here. The list is a sample of the results. Potency and affinity values are given separately.

target: Large T antigen (Simian virus 40) (UniProt P03070); assay: TAg ATPase/helicase activity blockers – biochemical (AID 1903); details: SV40 large T antigen ATPase/helicase inhibition assay; at 20 µM; active compounds read high
Sequence (P03070 whole entry, looked up): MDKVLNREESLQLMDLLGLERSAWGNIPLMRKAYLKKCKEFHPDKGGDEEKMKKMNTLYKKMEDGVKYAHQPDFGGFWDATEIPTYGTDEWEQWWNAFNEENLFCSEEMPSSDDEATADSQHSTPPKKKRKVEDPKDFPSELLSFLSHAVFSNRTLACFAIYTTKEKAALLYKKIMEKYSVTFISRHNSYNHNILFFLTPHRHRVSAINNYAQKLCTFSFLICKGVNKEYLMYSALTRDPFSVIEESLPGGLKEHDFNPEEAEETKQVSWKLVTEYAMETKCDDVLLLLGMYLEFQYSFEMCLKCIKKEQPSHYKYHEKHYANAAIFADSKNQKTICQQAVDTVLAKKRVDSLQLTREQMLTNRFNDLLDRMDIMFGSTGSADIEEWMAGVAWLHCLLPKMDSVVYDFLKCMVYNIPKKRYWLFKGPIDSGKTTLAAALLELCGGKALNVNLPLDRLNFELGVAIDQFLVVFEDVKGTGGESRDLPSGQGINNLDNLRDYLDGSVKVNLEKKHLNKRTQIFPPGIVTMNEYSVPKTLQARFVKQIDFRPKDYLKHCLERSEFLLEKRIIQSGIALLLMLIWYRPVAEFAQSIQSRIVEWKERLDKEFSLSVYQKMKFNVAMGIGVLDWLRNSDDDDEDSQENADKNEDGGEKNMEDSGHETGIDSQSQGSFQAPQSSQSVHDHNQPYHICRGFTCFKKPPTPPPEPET

inhibition, inactive:
COc1ccc(C(CNc2ccc(S(=O)(=O)N3CCCC3)cc2[N+](=O)[O-])N2CCCC2)cc1 (stereo unspecified) 0.85%
O=C(C1CCCN(Cc2ccccc2F)C1)N1CCCC1 (stereo unspecified) -1.92%
CC1CN(c2nc3c(c(=O)n(C)c(=O)n3C)n2Cc2c(Cl)cccc2Cl)CC(C)O1 (stereo unspecified) -0.38%
CN(C)S(=O)(=O)c1cccc(NC(=O)COC(=O)COc2ccccc2[N+](=O)[O-])c1 8.43%
CC(=O)C1=C(C)Nc2ncnn2C1c1cccc(Br)c1 (stereo unspecified) 4.82%
Cn1c(C(=O)NCCOc2ccccc2Cl)cc(=O)n(C)c1=O 3.15%
COc1cc2c(cc1/C=C/C(=O)O)OC(C)C2 (stereo unspecified) -5.46%
CC(C)(O)[C@H]1Cc2cc3ccc(=O)oc3cc2O1 -9.56%
CCCc1ccc(S(=O)(=O)N/N=C\c2ccc3c(c2)OCO3)cc1 10.3%
Cc1ccc(S(=O)(=O)NCC(=O)Nc2cccc([N+](=O)[O-])c2)cc1 1.03%
Cc1onc(-c2c(Cl)cccc2Cl)c1/C(N)=N/OC(=O)C(C)(C)C 7.65%
COC(=O)CCC(=O)OC1(C)C(=O)C2=COC(c3ccc(OC)cc3)=CC2=C(Br)C1=O (stereo unspecified) 50.8%
CCC(C)/C=C/C1=CC2=C(Cl)C(=O)C3(C)OC(=O)C(C(=O)C(C)C(C)O)C3C2=CO1 (stereo unspecified) 12.9%
CC[C@H](C)/C=C(C)/C=C/C1=CC2=CC(=O)[C@]3(C)OC(=O)[C@@H](C(C)=O)[C@@H]3C2=CO1 18%
O=C(CSc1nc(-c2ccccc2)c(-c2ccccc2)o1)N1CCOCC1 4.01%
O=C(CNC(=O)c1ccc(Cl)cc1Cl)OCc1nnc(-c2ccccc2)o1 15.1%
CC1(C)CC(=O)c2sc(NC(=O)C3COc4ccccc4O3)nc2C1 (stereo unspecified) 4.75%
O=C(C1CCN(S(=O)(=O)c2cccs2)CC1)N1CCCCC1 13.9%
Cc1cc(C)c2c(CN3CCCCC3)cc(=O)oc2c1 20.4%
Cc1cc(C)c2c(CN3CCN(C)CC3)cc(=O)oc2c1 -0.86%
COC1CCN(C(=O)CC2C(=O)NCCN2CC(C)(C)C)CC1 (stereo unspecified) -3.7%
O=C(CC12CC3CC(CC(C3)C1)C2)Nc1nncs1 12.5%
COc1ccc(NC(=O)CCc2c(C)nc3nc(C)nn3c2C)cc1 -3.06%
O=C(c1cc2ccccc2oc1=O)N1CCN(S(=O)(=O)c2ccccc2)CC1 18.2%
O=C1NC(=S)N/C1=C/c1cc2c(cc1[N+](=O)[O-])OCO2 3%
O=C1NN(c2ccccc2)C(=O)/C1=C\c1ccc2c(c1)OCO2 18%
O=C(CCN1C(=O)/C(=C/C=C/c2ccccc2)SC1=S)Nc1nc2ccccc2s1 9.79%
Cc1ccccc1NC(=O)c1ccc2c(c1)CCN2S(C)(=O)=O 11.3%
CCC(C)n1c(SCC(=O)/C(C#N)=C(\C)N)nc2ccccc2c1=O (stereo unspecified) 7.34%
C/C(=C\c1ccccc1)C(=O)Nc1nc2ccc([N+](=O)[O-])cc2s1 8.41%
CC(/C=N/n1c(-c2cccnc2)n[nH]c1=S)=C\c1ccco1 31.8%
Cc1ccc(/C=N/n2c(C)nnc2C)cc1 19.4%
S=c1[nH]nc(-c2n[nH]c3c2CCC3)n1/N=C/C=C/c1ccccc1 20.8%
CC(=C/c1ccccc1)/C=N/n1c(-c2ccncc2)n[nH]c1=S 19%
S=c1[nH]nc(-c2ccncc2)n1/N=C/c1cccc(Cl)c1 29.1%
Clc1ccccc1CN1CCN(/N=C/C=C/c2ccco2)CC1 15.9%
Cc1cccc(/C=N/n2c(C)nnc2C)c1 10.3%
S=c1[nH]nc(-c2ccco2)n1/N=C/c1ccc(Cl)cc1 31%
COC(=O)c1cn(NC(=O)CC2CCCCC2)c(=O)c2ccccc12 1.58%
O=c1[nH]cnc2onc(-c3ccc(F)cc3)c12 34%
O=[N+]([O-])c1cccc2nc(-c3ccccc3)c(-c3ccccc3)nc12 1.39%
CCCCOc1ccc(C(=O)NCc2ccccn2)cc1 -4.84%
COc1ccc(C(=O)NC(=S)NC(C)c2ccccc2)cc1 (stereo unspecified) 5.22%
Cc1ccc(C)c(N2CCN(CCCNC(=O)CCn3c(=O)c4cccn4c4cccnc43)CC2)c1 15.1%
Cc1cc(C(C)(C)C)ccc1OCC(=O)N/N=C\c1c(C)n(C)n(-c2ccccc2)c1=O -3.36%
COc1ccc(CN2CCC(n3nccc3NC(=O)CCOc3ccccc3)CC2)cc1C 5.92%
O=C(NCc1ccco1)c1csc2c1CCCCC2 1.56%
Cc1cc(C)cc(CSCC(=O)N/N=C/c2ccc(OCC(=O)NCc3ccco3)cc2)c1 10.9%
CC(/C=N/n1c(-c2ccco2)n[nH]c1=S)=C\c1ccco1 28.2%
Cc1ccsc1/C=N/n1c(-c2ccccc2)n[nH]c1=S 18.6%
Cc1ccsc1/C=N/n1c(-c2ccncc2)n[nH]c1=S 25.6%
CC(/C=N/n1c(-c2ccc(Cl)cc2)n[nH]c1=S)=C\c1ccco1 22.6%
CC(/C=N/n1c(-c2ccc(C)cc2)n[nH]c1=S)=C\c1ccco1 19.5%
CC(/C=N/n1c(-c2ccccc2)n[nH]c1=S)=C\c1ccco1 33.1%
CCOc1ccccc1NC(=S)NCCc1ccc(F)cc1 2.66%
O=C(CS(=O)(=O)c1ccc(F)cc1)Nc1nnc(-c2cccs2)o1 28.3%
COc1ccc(OC(=O)COc2ccc(Cl)cc2)cc1 21.7%
Cc1cccc(NC(=S)N2CCN(c3ccccn3)CC2)c1 7.16%
COC(=O)C1=NNC2(C)C(=O)N(c3ccc(C)cc3)C(=O)C12 (stereo unspecified) 1.54%
CCc1c(C)c(C#N)c2nc3ccccc3n2c1Cl -5.75%
Cc1cc(C(C)C)n2c(nc3ccccc32)c1C#N 3.46%
